Compound activity from PubChem BioAssay.
Only some compounds are listed: those with a hit (about 19% of all), similar ones and a draw of the others.
Pf growth 96h = P. falciparum growth inhibition at 96 hours | P. falciparum luciferase reporter growth, 96 h | Potency, µM (top dose mostly 28.7 µM), for inactives: at the top dose activity change, negative = inhibition, hits mostly inhibitors | 6.9% of 320,000 active | AID 504834; further: potency means the concentration at half of the fitted maximal effect; on the % scale 0 is the no-effect control and ±100 the full control effect
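Luminescence readout: decreased luciferase signal marks inhibited growth of reporter-expressing P. falciparum in infected red cells (2% hematocrit, 0.05% parasitemia final), exposed to compound two generations (96 h, 37 C, 5% CO2).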
CHX counter = affects cycloheximide protein synthesis inhibition readout, counter-screen | cell reporter, cycloheximide protein synthesis inhibition counterscreen | max response, % | 12% of 300,000 active | AID 2314; in the data active means max response mostly above about 13%, no sharp cut-off; inactive means mostly below about 14%; further: read at 38.3 µM for the half of the compounds with a filed dose; 0% is about no effect
AMA1-RON2 inh = AMA1-RON2 (P. falciparum) interaction inhibition. 0.2% of 360,000 active. AID 720542. AlphaScreen AMA1-biotinylated RON2 peptide binding. Potency, µM (titrated, usually from 58.2 µM), for inactives: at the top dose activity change, negative = inhibition, most hits filed as inhibitors;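 further: potency means the concentration at half of the fitted maximal effect; 0% = vehicle wells and -100% = peptide control; nearly all actives have a fitted effect of over 45% in size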
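AMA1 (3D7) with his tag at 25 nM final met compounds first, then biotinylated RON2 peptide at 25 nM; detection used donor plus acceptor beads, 10 µg/mL apiece, read by AlphaScreen after 30 min at room temperature.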
Shiga toxin inh = inhibitors of Shiga toxin in Vero cells | 9.2% of 290,000 active | inhibition, % at 38.7 µM | Vero cells, Shiga toxin protein synthesis inhibition reporter; in the data active means inhibition mostly above about 28%, no sharp cut-off; inactive means mostly below about 43%; further: 0% is about no effect
Pf growth 48h = P. falciparum growth inhibition at 48 hours (one generation) | Potency, µM (series often up to 28.7 µM), for inactives: at the highest dose activity change, negative = inhibition, most hits filed as inhibitors | 5.9% of 310,000 active | AID 504832 | P. falciparum luciferase growth in erythrocytes, 48 h; further: potency means the concentration at half of the fitted maximal effect; on the % scale 0 is the no-effect control and ±100 the full control effect
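Firefly luciferase activity from engineered P. falciparum reports growth; inhibitors lower the luminescent signal. Cultures contained 2% hematocrit erythrocytes at 0.1% final parasitemia.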
SARS PLP yeast = blocks SARS-CoV papain-like protease in a yeast assay | Potency, µM (titrated, usually from 32.9 µM), without a hit: at the top dose activity, positive = growth rescue, most hits filed as activators | S. cerevisiae expressing SARS-CoV PLpro, growth rescue | AID 485353 | 0.19% of 330,000 active; calls by dose curve; further: potency means the concentration at half of the fitted maximal effect; 0% is about no effect; nearly all actives have a fitted effect of over 55% in size
* = called active by the depositor; i = inactive; ? = inconclusive; / = no result shown; [ ] = another dose, or the depositor's remark. Unless noted, the call rests on the fitted dose curve; in most records, active means well fitted curve in the direction sought with a large enough effect; inconclusive means small, poorly fitted or top-dose-only effect, or another doubt; inactive means no such curve, though single readings can be large; an effect the other way counts as inactive or inconclusive.

SMILES	Pf growth 96h	CHX counter	AMA1-RON2 inh	Shiga toxin inh	Pf growth 48h	SARS PLP yeast
C=CC[n+]1cccc(-c2cc3ccc(C)cc3[nH]2)c1	5.2µM*	-2	-3%	18	?	1%
Fc1ccc(CSc2nnc(-c3cccs3)o2)cc1	/	65*	42%	101*	194%	-12%
CC1CCN(C2=C(NS(=O)(=O)c3ccccc3)C(=O)c3ccccc3C2=O)CC1	?	20*	?	20	?	-8%
COCCC(=O)N1CCC(Oc2ccc(C(=O)N3CCCCCC3)cc2)CC1	?	1	7%	-3	?	-3%
COc1ccc(NC(=O)c2cc([N+](=O)[O-])ccc2N2CCCC2)cc1S(N)(=O)=O	6%	/	10%	/	-7%	2%
CN(C)N1C(N)=C(C#N)C(c2ccccc2)C2=C1CC(C)(C)CC2=O (stereo not given)	-10%	1	7%	-6	/	-1%
Cc1ccc(C)c(S(=O)(=O)NCc2ccc(C(=O)NCc3ccco3)cc2)c1	9.3µM*	3	-10%	12	?	3%
O=C(Cc1c[nH]c2ccccc12)NNC(=O)c1ccccc1	4%	-8	32%	-15	11%	9%
COc1ccc(/C=C2/C(=O)N(Cc3ccccc3)N=C2C)cc1	14%	2	-8%	-4	-4%	4%
O=C(c1ccc(F)c(F)c1)N1CCC2(CC1)NCCc1[nH]cnc12	13%	-6	0%	-8	-12%	4%
CCCc1cc(-c2[nH]ncc2-c2ccc(C(=O)OCC)o2)c(O)cc1O	7%	-2	-5%	-15	6.6µM*	5%
CCOC(=O)c1c(NC(=O)C2CCCCC2C(=O)O)sc2c1CCCCC2 (stereo not given)	17%	-5	-2%	-19	8%	0%
CC(C)CCC(O)(c1ccccc1)C(CN1CCOCC1)c1ccccc1 (stereo not given)	7%	-2	-1%	-8	2.9µM*	-4%
NCCCC[C@H](N)c1nnc([C@H](CC(=O)O)NC(=O)C2CCNCC2)o1	17%	7	134%	-11	65%	0%
COCc1c(C(=O)OCC(=O)N2c3ccccc3NC(=O)C2(C)C)oc2ccccc12	12µM*	1	8%	-9	?	-13%
CN(C)c1nc(N(C)C)n(Cc2c(Cl)cccc2Cl)n1	?	-3	-6%	2	13%	1%
COC(=O)[C@H](Cc1ccccc1)NC(=O)c1cc(COc2c(F)cccc2F)on1	12µM*	52*	0%	67*	41%	-25%
O=C1C(=O)N(Cc2ccccc2)C(=O)N1CCOc1ccccc1	-3%	-1	-4%	-14	17%	-1%
O=C(CCc1nc2ccccc2s1)Nc1cccnc1	-4%	18	-5%	13	6%	2%
CCC(c1nnnn1Cc1ccc(OC)cc1)N(CCCO)Cc1cc2cc3c(cc2[nH]c1=O)OCO3 (stereo not given)	/	-1	-8%	26	?	0%
O=C(N/N=C/c1ccc[nH]1)c1cc2ccccc2cc1O	1%	31*	91%	78*	?	2%
O=C(N/N=C/c1sc(N2CCOCC2)nc1-c1ccccc1)c1ccccc1Cl	?	2	-9%	11	10µM*	0%
CCOC(=O)C1CCN(C(=O)c2cccc(Cl)c2)CC1	7.4µM*	-2	5%	-7	-8%	-1%
O=C(CSc1nncc2ccccc12)Nc1cccc(C(=O)O)c1	103%	40*	-16%	99*	75%	0%
COc1ccc(C2=Nn3c(nnc3-c3ccncc3)SC2)cc1	-28%	6	2%	-4	/	5%
SMILES	Pf growth 96h	CHX counter	AMA1-RON2 inh	Shiga toxin inh	Pf growth 48h	SARS PLP yeast
Cc1ccc2c(c1)N(C(=O)CCC(=O)NCc1cccc(F)c1)CCO2	-21%	-1	-6%	12	15%	-1%
CCCSc1nc(NCc2ccco2)c2c3c(sc2n1)COC(C)(C)C3	?	26	-8%	46*	?	-27%
CCOC(=O)C1CCN(C(=O)CN(c2cc(OC)ccc2OC)S(=O)(=O)c2ccccc2)CC1	?	-1	-8%	-15	13µM*	-2%
O=C(CN(C(=O)c1csnn1)c1ccc(Cl)cc1)NCCc1ccccc1	?	-3	-5%	20	13µM*	25%
CC(C)Cc1nc2ccccc2n1CCc1ccccc1	6.6µM*	-6	3%	-15	9.3µM*	-15%
CNc1nc(C23CC4CC(CC(C4)C2)C3)cs1	33%	0	-22%	-7	?	5%
COc1ccccc1C(=O)Nc1cccc(Oc2c(F)c(F)c(F)c(F)c2F)c1	?	-3	8%	11	?	-2%
c1ccc(Nc2scc(-c3ccccc3)[n+]2Cc2ccco2)cc1	-69%	52*	?	158*	129%	-23%
CN(C1CCCCC1)S(=O)(=O)c1ccc(-c2ccccn2)s1	-1%	-1	8%	15	5%	0%
O=C(NCc1ccccc1Cl)c1ccc2c(c1)OCO2	-3%	18*	-9%	32*	28%	2%
O=C(Cn1nnc(-c2ccccc2F)n1)Nc1ccc2c(c1)OCCO2	-18%	32*	3%	79*	21%	-2%
COc1ccc(OC)c(C(=O)Nc2c(O)ccc3ccccc23)c1	/	/	-10%	/	/	/
CN(C1CCCCC1)S(=O)(=O)c1ccc2c(c1)c(=O)c(C(=O)O)cn2C	/	/	5%	/	/	/
O=C(NCc1cccs1)c1ccc2c(c1)OCCO2	3%	37*	-6%	22	58%	-1%
Cn1cc(S(=O)(=O)Nc2ccc3c(c2)OCCO3)cn1	?	44*	9%	103*	146%	2%
O=c1c2ccccc2cnn1-c1ccc(Br)cc1	184%	57*	6%	65*	101%	-6%
CC(=O)c1ccc(-c2ccc([C@H]3[C@@H]4C=CCC[C@@]4(C)C(=O)N3Cc3ccccc3)c(F)c2)cc1	?	-3	-5%	-2	12µM*	0%
COc1ccccc1CNC(=O)C(=O)NCC(c1ccco1)N1CCOCC1 (stereo not given)	?	1	8%	-13	29%	4%
COc1cc(C(=O)NCCOc2ccccc2)cc(OC)c1OC	?	1	7%	9	1%	2%
O=C(COC(=O)c1c2c(nc3ccccc13)CCCC2)c1cccs1	?	23*	-10%	46	?	-25%
CCN(CC1CCCO1)C(=O)c1cc(COc2ccc(OC)cc2Cl)on1 (stereo not given)	?	16*	17%	14	-2%	4%
Oc1ccc(Cl)cc1C=NCCc1ccccc1	51%	15*	49%	57*	20%	4%
Cc1cccc(NC(=O)CN2C(=O)S/C(=C\c3ccccn3)C2=O)c1	4.1µM*	-3	12%	-6	-17%	1%
Cn1c(SCC(=O)NC2CCCCC2)nnc1-c1cccc(N)c1	4.1µM*	4	2%	8	-19%	-13%
